37 molecules from PubChem BioAssay AID651791 (National Center for Advancing Translational Sciences (NCATS), 2012) can be followed below.

Results filed as inconclusive are left out. Calls of active or inactive are those of the source. Calls follow the shape of the dose curve; as a rule, active = well fitted inhibition curve with a large enough effect; inconclusive = small, poorly fitted or top-dose-only effect; inactive = no such curve, though single readings can be large or run the other way.
Potency is read from the fitted curve at half-maximal effect.

The nature of this assay: InCell qHTS Assay for Inhibitors of the mTORC1 Signaling Pathway in MEF (Tsc2-/-, p53-/-) Cells: Hit Validation.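 Also: phospho-S6 Ser235/236 signal normalized to propidium iodide cell count per well; nearly all actives have a fitted effect of over 75% in size.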 The note with it: phospho-rpS6 immunofluorescence, 24 h; activity change, negative = inhibition: at 38.3 µM (top of the series). (In general: Quantitative high-throughput screening tests each substance at several concentrations.)
Take `Cc1c(Cl)ccc2sc(NC(=O)c3ccc(S(=O)(=O)N4CCCc5ccccc54)cc3)nc12`: the activity change, negative = inhibition was -3.12%. Same read-out and setting: the same measure for `CCC(=O)C1=C(c2ccc(F)cc2)N(C(=O)CC)n2cnnc2S1`: -21.8%; for `CCCCOC(=O)c1ccc(NC(=O)c2ccc3c(c2)CCN3S(=O)(=O)c2ccccc2)cc1`: -100%. On the same count and under the same terms, under `O=C(c1ccc(CS(=O)c2ccccc2Cl)o1)N1CCN(c2cccc(Cl)c2)CC1` (configuration not stated) stands -100%; under `CCN(CCCNC(=O)c1cc2c(=O)[nH]c3ccccc3c2s1)c1ccccc1`, -100%.

On to `COc1ccc(C(=O)Nc2ccc3c(c2)N(C)C(=O)c2ccccc2S3)cc1OC`, for which the activity change, negative = inhibition is -100%. On the same count and under the same terms, the same measure for `CCOC(=O)N1CCN(Cc2nc3cc(NC(=O)c4ccc(F)cc4)ccc3n2C(C)C)CC1`: -100%. Consider `CC(C(=O)NCc1cccc(Br)c1)n1ncn2cccc2c1=O` (configuration not stated), for which the activity change, negative = inhibition is -100%.

`C#CC(C)(CC)NC(=O)Cn1nnc(-c2ccc(OCc3c(F)cccc3Cl)cc2)n1` (configuration not stated): the activity change, negative = inhibition is -100%. The same measure, in the same setting: the same measure for `Cc1ccc(-c2nnn(CC(=O)N(CC(=O)NCCC(C)C)c3ccc(F)cc3)n2)cc1`: -100%; for `COc1ccc(NC(=O)CSc2c3c(nc4ccccc24)CCC3)c(OC)c1`: -100%. Consider `Cc1ccc(C2c3c(-c4ccccc4O)n[nH]c3C(=O)N2CCc2ccccc2)cc1` (configuration not stated), for which the activity change, negative = inhibition was -100%. For `Cc1cc(C)cc(OCC(=O)Nc2cccc(-c3nc4ccccc4[nH]3)c2)c1`, the activity change, negative = inhibition is -100%. Still for that read-out and setting: under `COc1cc(C(=O)Nc2ccc(NC(=O)c3ccc(C(C)(C)C)cc3)cc2)cc(OC)c1OC` stands -100%. For the molecule `Cc1ccc(-c2nnc(Nc3ccc(O)cc3)c3ccccc23)cc1S(=O)(=O)N1CCCCC1`, the activity change, negative = inhibition was -100%. Still for that read-out and setting: the same measure for `Cc1ccc2sc(N(CCCN(C)C)C(=O)c3ccco3)nc2c1C`: -25.4%; for `COc1cc(OC)c(NS(=O)(=O)c2ccc3c(c2)CCCN3C(C)=O)cc1Cl`: -100%. Turning to `CCNS(=O)(=O)c1cc(-c2nnc(Nc3cccc(C(F)(F)F)c3)c3ccccc23)ccc1C`, the activity change, negative = inhibition is -100%. Consider `CN(Cc1ccccc1)C(=O)CSc1c2c(nc3ccc(Cl)cc13)CCCC2`, for which the activity change, negative = inhibition was -100%. Regarding `CC1CCN(S(=O)(=O)c2ccc3nc(Nc4cccc(C(F)(F)F)c4)ccc3c2)CC1`, the activity change, negative = inhibition is -100%.

For `CCCC1=Nc2cc(C(=O)NCc3ccccc3)ccc2Sc2ccccc21`, the activity change, negative = inhibition was -100%.

Consider `CCc1ccc(CNc2ncc(-c3cccc(OC)c3)n2C)cc1`, for which the activity change, negative = inhibition was -100%.

In the case of `CCOc1cc(C2CC(=O)Nc3cc4c(cc32)OCCO4)ccc1O` (configuration not stated), the activity change, negative = inhibition was -100%. On the same count and under the same terms, the same measure for `CCc1ccccc1NC(=O)CSc1nc2c(oc3ccccc32)c(=O)n1-c1ccccc1F`: -100%; for `Cc1ccc(Nc2nc(C(N)=O)c(NC(=O)c3ccccc3Br)s2)cc1`: -17.8%. Same read-out and setting: under `Cc1cccc(CSCCNC(=O)CN(c2ccccc2)S(=O)(=O)N(C)C)c1` stands -100%. The same measure, in the same setting: under `Cc1ccccc1CN1C(=O)C(O)(CC(=O)c2ccccc2)c2cc(Cl)ccc21` (configuration not stated) stands -2.04%. In the case of `CCCCn1c(=N)n(CCOc2ccccc2OC)c2ccccc21`, the Potency was 7.36 µM (active). With `CCOC(=O)C1CCN(c2cc3c(cc2NC(=O)c2ccccc2Cl)n(C)c(=O)n3C)CC1`, the activity change, negative = inhibition was -12.8%. The same measure, in the same setting: under `CCOC(=O)N1CCN(Cc2nc3cc(NC(=O)CC(C)C)ccc3n2C(C)C)CC1` stands -100%. As for `Cc1cc(C)c(NC(=O)Cn2c(=O)n(Cc3ccc(C(=O)NCc4ccc5c(c4)OCO5)cc3)c(=O)c3ccccc32)c(C)c1`, the Potency was 3.29 µM (active).

`CCN(CC)CCNC(=O)c1ccc(Cn2c(=O)c3cccn3c3cccnc32)cc1`: the activity change, negative = inhibition was -100%. The same measure, in the same setting: the same measure for `CCc1ccc(NC(=O)Cn2nc(C(F)(F)F)c3c2CCCC3)cc1`: -100%; for `COc1cc(C(=O)N(CCCN(C)C)c2nc3c(OC)cccc3s2)cc(OC)c1OC`: -100%. On the same count and under the same terms, the same measure for `O=C(c1ccco1)n1nc(-c2ccc(Cl)cc2)nc1NCc1ccccc1`: -100%. For the molecule `CCOc1ccc(Nc2nc(N)c(C(=O)c3ccccc3Cl)s2)cc1`, the activity change, negative = inhibition is -100%. As for `Cc1c(C2=CCN(S(=O)(=O)c3ccc(Br)cc3)CC2)c2ccccc2n1CC(=O)N1CCCC1`, the activity change, negative = inhibition was -100%.
